Experimental findings from PubChem BioAssay AID431 (Sanford-Burnham Center for Chemical Genomics, 2006) are described below.

Structures are written as SMILES. Screen size: about 63,000 compounds; about 1,100 (1.7%) were called active.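 How the source made its calls: active means compounds whose percent cytotoxicity in the single-dose primary screen, scaled between solvent and toxic-drug controls, exceeds 50; inactive means the rest.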 This excerpt belongs to a sample that is enriched for actives. Entries with a potency or affinity are not part of this list.

This assay can be described thus: cytotoxicity in KRAS-transformed pancreatic duct cells, primary screen, cell-based, fluorescence, HTS (AID 431).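 Further: 0% = DMSO solvent wells and 100% = doxorubicin-treated wells.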 The settings on record: HPDE-C7K KRASV12 cells, Alamar Blue viability, 48 h; at 10 µM; active compounds read high. A general note: Alamar Blue is a resazurin reagent that responds to reducing activity.
Consider `COCCn1c(C)cc(C(=O)CSc2nnc(-c3cccnc3)n2-c2ccccc2F)c1C`, for which the cytotoxicity is -8% (inactive).

As for `CCCn1c(SCC(=O)NC(C)(C)C)nnc1C(C)C`, the cytotoxicity was -5.9% (inactive).

Turning to `Cc1ccc(NC(=O)CSC2=C(C#N)C(c3ccco3)C3=C(CC(C)(C)CC3=O)N2)cc1` (centres undefined), the cytotoxicity was 54.3% (active).

Regarding `O=C(Nc1ccc2c(c1)OCCO2)C1CCN(S(=O)(=O)c2cccs2)CC1`, the cytotoxicity is -8.1% (inactive).

In the case of `CCC(=O)c1ccccc1OCCCN1C(=O)NC(C)(C)C1=O`, the cytotoxicity is 21% (inactive).

For `Cc1ccc(C)c(OCC(=O)Nc2ccc3c(c2)OCO3)c1`, the cytotoxicity was -3.1% (inactive).

As for `CC1(C)CC(n2c(NCCO)nc3c(c2=O)C2(CCCC2)Cc2ccccc2-3)CCO1` (centres undefined), the cytotoxicity is 64.4% (active).

Consider `CC(C)c1nc(SCC(=O)NCc2ccccc2)n[nH]1`, for which the cytotoxicity is -9.2% (inactive).

For the compound `Cc1cc(Nc2ccccc2C(=O)O)nc2nc3ccccc3c(=O)n12`, the cytotoxicity is -5.3% (inactive).

For the compound `N=c1c(S(=O)(=O)c2ccccc2)cc2c(=O)n3ccccc3nc2n1Cc1ccco1`, the cytotoxicity is 4.6% (inactive).

Turning to `O=C(Nc1cnn(Cc2ccc(F)cc2)c1)c1cc2nc(-c3ccco3)cc(C(F)(F)F)n2n1`, the cytotoxicity was 48.5% (inactive).

`Cc1ccc(-c2csc3nc(C)n(-n4cccc4)c(=O)c23)o1`: the cytotoxicity was 0.5% (inactive).

On to `Cc1ccccc1CS(=O)(=O)CCC(=O)N1CCN(c2ccc(N3CCOCC3)nn2)CC1`, for which the cytotoxicity was 3.2% (inactive).

On to `CCOC(=O)CC(=O)CSc1nc(N)c(C#N)c(-c2ccc(F)cc2)c1C#N`, for which the cytotoxicity is 16.5% (inactive).

For `Nc1c(C(=O)NCC2CCCO2)c2nc3ccccc3nc2n1-c1ccccc1` (centres undefined), the cytotoxicity was 10.6% (inactive).

For the compound `COc1ccc(N/C=C(\C#N)c2nc3ccccc3n2C)c(OC)c1`, the cytotoxicity was 44.3% (inactive).

For the compound `COc1cccc(OCCn2c(C)c(/C=N/n3cnnc3)c3ccccc32)c1`, the cytotoxicity was 85.9% (active).

Take `COc1ccc(C2C(C(=O)N3CCCC3)CC(=O)N2c2ccc(OC)cc2)cc1` (centres undefined): the cytotoxicity is 1.8% (inactive).

For the compound `COC(=O)c1[nH]c2c(c1C)C(=O)CC(c1ccccc1)C2` (centres undefined), the cytotoxicity was 48.3% (inactive).

For `N=c1c2c(-c3ccccc3)c(-c3ccccc3)oc2ncn1CCN1CCOCC1`, the cytotoxicity was 33.6% (inactive).

Take `O=C(O)c1ccccc1C(=O)N1CCN(c2cccc(Cl)c2)CC1`: the cytotoxicity is 0.5% (inactive).

With `CN(C1CCCCC1)S(=O)(=O)c1ccc(-n2cnnn2)cc1`, the cytotoxicity was -13.1% (inactive).

With `O=c1c2c3c(sc2ncn1/N=C/c1ccco1)CCCC3`, the cytotoxicity is 1.1% (inactive).

For the compound `Cc1cc(NC(=O)CSc2nc3c(c(=O)n2-c2ccccc2)SC(C)C3)no1` (centres undefined), the cytotoxicity was 5.9% (inactive).

Regarding `Cc1ccccc1OCCCC(=O)Nc1ccc(N2CCOCC2)cc1`, the cytotoxicity is 1.2% (inactive).

On to `CCOc1ccc(-c2nnn(CC(=O)Nc3ccccc3OC)n2)cc1OCC`, for which the cytotoxicity is -3.2% (inactive).

As to `Cc1ccc(CNC(=O)CCS(=O)(=O)c2cccc3nonc23)cc1`, the cytotoxicity was -9.3% (inactive).

Take `CN1CCN(CCCNC(=O)c2cc3c(-c4ccc(Cl)cc4)nn(C)c3s2)CC1`: the cytotoxicity is 3.3% (inactive).

For `Cc1ccc(Cl)cc1N1CCN(Cc2nc3c(c(=O)[nH]c(=O)n3C)n2Cc2ccccc2F)CC1`, the cytotoxicity is 117% (active).
